Measurements from PubChem BioAssay (EPA / NIEHS).
Inconclusive results are not listed. Active and inactive are the calls of the source. The calls were made as follows: active = hit-call score of the fitted dose curve at least 0.9, where 1 is the maximum; inconclusive = response in the unintended direction; inactive = score below 0.9.

Each molecule was assayed against rat CYP1A2, Cyp1a2 (gene 24297) (UniProt P04799) (assay: NVS_ADME_rCYP1A2: NovaScreen (NVS) CYP450-related Enzyme Activity (ADME) Assay for rat CYP1A2 (AID 2283115)).
Sequence of rat CYP1A2, Cyp1a2 (gene 24297) (P04799 whole entry, looked up): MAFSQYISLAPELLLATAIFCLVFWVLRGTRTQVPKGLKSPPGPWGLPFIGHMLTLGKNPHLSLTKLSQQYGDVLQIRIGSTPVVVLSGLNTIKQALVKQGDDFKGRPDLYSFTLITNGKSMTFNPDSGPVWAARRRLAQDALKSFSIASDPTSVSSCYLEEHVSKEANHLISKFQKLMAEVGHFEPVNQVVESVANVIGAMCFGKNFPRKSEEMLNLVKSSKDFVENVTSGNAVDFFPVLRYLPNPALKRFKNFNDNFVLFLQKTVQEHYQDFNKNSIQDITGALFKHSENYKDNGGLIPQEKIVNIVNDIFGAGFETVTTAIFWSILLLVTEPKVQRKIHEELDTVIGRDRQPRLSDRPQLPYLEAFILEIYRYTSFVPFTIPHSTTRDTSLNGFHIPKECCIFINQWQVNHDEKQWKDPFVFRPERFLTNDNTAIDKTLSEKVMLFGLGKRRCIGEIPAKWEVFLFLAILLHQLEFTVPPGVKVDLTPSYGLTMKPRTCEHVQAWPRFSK
Procedure: NVS_ADME_rCYP1A2 is a biochemical, single-readout assay that uses extracted gene-proteins in a cell-free assay. Measurements were taken 1 hour after chemical dosing in a 96-well plate.NVS_ADME_rCYP1A2 is one of one assay component(s) measured or calculated from the NVS_ADME_rCYP1A2 assay. It is designed to make measurements of enzyme activity, a form of enzyme reporter, as detected with fluorescence intensity signals by Fluorescence technology.Data from the assay component NVS_ADME_rCYP1A2 was analyzed into 1 assay endpoint. This assay endpoint, NVS_ADME_rCYP1A2, was analyzed in the positive analysis fitting direction relative to Acetonitrile as the negative control and baseline of activity. Using a type of enzyme reporter, loss-of-signal activity can be used to understand changes in the enzymatic activity as they relate to the gene Cyp1a2. Furthermore, this assay endpoint can be referred to as a primary readout, because this assay has produced multiple assay endpoints where this one serves a enzymatic activity function. To generalize the intended target to other relatable targets, this assay endpoint is annotated to the cyp intended target family, where the subfamily is xenobiotic metabolism.
Binding assays used specific radioligands (tritiated, iodinated) with non-radioactive competitive displacement ligands in agonist or antagonist protocols (as indicated) and various reference compounds and inhibitors to titrate specific binding to receptors and transporters. Most enzyme assays (CYPs, kinases, phosphatases, proteases, HDACs) used recombinant protein and specific substrates (fluorescence mostly, some colorimetric and radioactive) and inhibitors, followed by a biochemical separation of substrate and product. All assays for the biochemical HTS were initially run in duplicate at a single concentration (10 uM for CYP450 assays and 25 uM for all others). […] Each assay was run with positive and negative controls, and concurrent controls on every plate. The follow-up (secondary) screen tested active chemical-pairs in concentration series, as well as a few additional assays not tested in the primary screen, some selected negative inactives, and several cases re-run in the concentration series for confirmatory purposes.
With `c1cc[nH]c1` the outcome was “inactive”. With `COc1ccc(C(=O)/C(Br)=C\C(=O)O)cc1` the outcome was “inactive”. In the case of `CO[Si](CCC1CCC2OC2C1)(OC)OC` (centres undefined), the outcome is reported as “inactive”. In the case of `CCN(CC)c1ccc2c(C)cc(=O)oc2c1`, the AC50 is reported as 8.15 µM (active). For `CCCCCCC(C)OC(=O)CCCCC(=O)OC(C)CCCCCC` (centres undefined), the outcome was “inactive”. With `CCC(C)c1cc([N+](=O)[O-])cc([N+](=O)[O-])c1OC(=O)OC(C)C` (centres undefined) the outcome was “inactive”. In the case of `COC(=O)CSc1cc(N=c2sc(=O)n3n2CCCC3)c(F)cc1Cl`, the outcome is reported as “inactive”. For `CCCCOCCOCCOCc1cc2c(cc1CCC)OCO2`, the outcome was “inactive”. With `O=C1OC2(c3cc(Br)c(O)c(Br)c3Oc3c2cc(Br)c(O)c3Br)c2c(Cl)c(Cl)c(Cl)c(Cl)c21` the outcome was “inactive”. With `CN(C)C(=O)Nc1ccc(Cl)c(Cl)c1` the outcome was “inactive”. With `c1ccc2[nH]c(-c3cscn3)nc2c1` the outcome was “inactive”. With `c1ccc2sc(SN(C3CCCCC3)C3CCCCC3)nc2c1` the outcome was “inactive”. `O=S1(=O)CC(Cl)(Cl)C(Cl)(Cl)C1` was tested, and the outcome was “inactive”. With `CSC(=O)c1cccc2nnsc12` the outcome was “inactive”. `CNNCc1ccc(C(=O)NC(C)C)cc1` was tested, and the outcome was “inactive”. `O=C1c2ccccc2C(=O)c2c(O)ccc(O)c21` was tested, and the outcome was “inactive”. In the case of `c1ccc2c(c1)c1cccc3ccc4cccc2c4c31`, the outcome is reported as “inactive”. With `NC(=S)NNC(N)=S` the outcome was “inactive”. For `CCOC(=O)C1=NOC(c2ccccc2)(c2ccccc2)C1`, the outcome was “inactive”.
